Test results as given in the supplement of paper PMC11624193, “Coupling cellular drug-target engagement to downstream pharmacology with CeTEAM” (Nature Communications, 2024).
Counter-ions that a name gives are not always drawn.

Biological target: PARP1 L713F-nLuc biosensor (HCT116) (UniProt P09874)
Test: PARP1 L713F-nLuc/akaLuc ratio relative to DMSO control (biosensor stabilization) (fold change); higher = more PARP1 biosensor stabilization (target engagement / stabilizer), active = hit call of the paper
Conditions: stock concentration (mM; final µM = stock mM x 1): 10; 24 h;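 active = log2 fold change beyond 2 SD from the library mean after excluding viability outliers; inactive = within 2 SD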

PARP1 L713F-nLuc biosensor (HCT116), sequence (P09874 whole entry L713F, looked up): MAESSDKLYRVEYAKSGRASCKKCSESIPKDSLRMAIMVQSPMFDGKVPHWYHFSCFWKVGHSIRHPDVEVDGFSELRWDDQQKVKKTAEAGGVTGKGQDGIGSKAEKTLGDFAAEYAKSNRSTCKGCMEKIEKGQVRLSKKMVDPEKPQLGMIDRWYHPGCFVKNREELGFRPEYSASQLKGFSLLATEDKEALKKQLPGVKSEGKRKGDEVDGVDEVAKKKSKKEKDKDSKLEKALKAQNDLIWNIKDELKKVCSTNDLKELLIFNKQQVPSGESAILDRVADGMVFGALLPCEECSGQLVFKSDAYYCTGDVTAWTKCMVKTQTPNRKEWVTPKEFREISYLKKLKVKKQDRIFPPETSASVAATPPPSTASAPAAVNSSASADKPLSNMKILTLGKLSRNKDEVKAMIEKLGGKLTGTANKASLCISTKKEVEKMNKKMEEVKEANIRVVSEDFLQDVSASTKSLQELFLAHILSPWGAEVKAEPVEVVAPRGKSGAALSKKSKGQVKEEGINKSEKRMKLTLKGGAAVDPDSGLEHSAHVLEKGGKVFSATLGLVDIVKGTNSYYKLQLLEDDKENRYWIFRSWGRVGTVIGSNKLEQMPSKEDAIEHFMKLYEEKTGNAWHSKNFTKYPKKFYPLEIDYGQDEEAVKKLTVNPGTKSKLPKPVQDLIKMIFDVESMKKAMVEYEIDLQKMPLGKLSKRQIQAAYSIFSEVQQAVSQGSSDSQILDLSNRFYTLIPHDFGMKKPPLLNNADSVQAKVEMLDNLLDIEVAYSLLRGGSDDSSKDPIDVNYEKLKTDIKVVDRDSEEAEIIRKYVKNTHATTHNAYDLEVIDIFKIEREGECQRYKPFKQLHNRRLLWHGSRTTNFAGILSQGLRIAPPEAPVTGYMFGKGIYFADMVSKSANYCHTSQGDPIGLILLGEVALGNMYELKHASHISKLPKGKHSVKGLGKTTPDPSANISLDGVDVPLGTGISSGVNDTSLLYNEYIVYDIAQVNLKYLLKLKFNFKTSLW

| SMILES | PARP1 L713F-nLuc/akaLuc ratio |
| --- | --- |
| CCC(Sc1nnc2c(n1)[nH]c1ccccc12)C(=O)N1c2ccccc2Sc2ccccc21 (stereo unspecified) [Inauhzin] | 0.33 (active) |
| CCCC(CCC)C(=O)O [Valproic acid (sodium salt)] | 0.704 (inactive) |
| N#Cc1ccc(COC[C@H]2O[C@@H](n3c(NCc4ccc(Cl)c(Cl)c4)nc4c(N)ncnc43)[C@H](O)[C@@H]2O)cc1 | 0.717 (inactive) |
| N=C(N)c1ccc(-c2ccc(-c3ccc(C(=N)N)cc3)o2)cc1 [Furamidine (dihydrochloride)] | 0.717 (inactive) |
| O=c1ccc2ccc(O)c(O)c2o1 [Daphnetin] | 1.38 (inactive) |
| CCS(=O)(=O)N1CC(CC#N)(n2cc(-c3ncnc4[nH]ccc34)cn2)C1 [Baricitinib (phosphate)] | 1.19 (inactive) |
